High-throughput results as filed in PubChem.
This is a sample that favours compounds with a hit; in the whole collection about 5.2% have one here.
FBPA coupling cs = coupling enzyme interference in Giardia aldolase counter-screen. coupling enzyme system counterscreen, AmpLite Red fluorescence. activity change, negative = inhibition, % at 58.2 µM, hits read low. AID 2472. 0.67% of 290,000 active; in the data active = activity change below about -30%
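Activity here indicates interference with the coupling reaction, not aldolase inhibition. Compounds at 57.5 uM final met coupling enzymes for 10 min at RT; substrate and AmpLite Red detection followed, with a 525/598 nm fluorescence read after 20 min.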
Sfp inh = Sfp phosphopantetheinyl transferase inhibition; Biochemical Sfp PPTase activity, qHTS; Potency, µM, for inactives: largest response in the series, negative = inhibition, most hits filed as inhibitors; 3.5% of 310,000 active;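 also: the enzyme is Sfp with the accession as filed and its product quenches rhodamine fluorescence; potency is read from the fitted curve at half-maximal effect; 0% = enzyme reaction without inhibitor and -100% = no enzyme wells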
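After 15 min at room temperature with compound, 15 nM Sfp received 5 uM rhodamine-CoA plus 12.5 uM BHQ-2-ybbR (50 mM Hepes pH 7.6, 10 mM MgCl2). Rate came from the fluorescence difference over 30 min, ex 525/em 598 nm.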
Tau fluor counter = counter-screen for tau fibril formation inhibitors. tau K18 P301L Alexa594 fluorescence, heparin fibrillization. Potency, µM (highest dose often 57.7 µM), for inactives: at the highest dose activity change, negative = decrease. 0.93% of 280,000 active. AID 1463; also: potency is read from the fitted curve at half-maximal effect; nearly all actives have a fitted effect of over 55% in size
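Human tau K18 P301L (15 uM unlabeled, 0.24 uM Alexa 594-labeled) in 100 mM sodium acetate pH 7 with 20 uM heparin, 6 hr at 37 C. ThT 30 uM added, 1 hr ambient; Alexa 594 FP and total fluorescence read at 555/632 nm.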
Tau ThT inhib = blocks human tau fibril formation measured by thioflavin T; P10636; recombinant tau K18 P301L, heparin-induced fibrillization, ThT fluorescence; Potency, µM (doses to about 57.4 µM), for inactives: at the highest dose activity, negative = inhibition, most hits filed as inhibitors; 2.1% of 270,000 active; AID 1460; also: potency is read from the fitted curve at half-maximal effect; nearly all actives have a fitted effect of over 55% in size
Target sequence (P10636 561-689 P618L limits assumed): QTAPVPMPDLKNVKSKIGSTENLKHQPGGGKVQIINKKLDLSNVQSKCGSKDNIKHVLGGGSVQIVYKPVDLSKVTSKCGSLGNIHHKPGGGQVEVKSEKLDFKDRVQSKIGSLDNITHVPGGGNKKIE
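Using a mix of unlabeled (15 uM) and Alexa 594-labeled (0.24 uM) tau K18 P301L, heparin-triggered fibrillization over 6 hr at 37 C was scored by ThT fluorescence.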
Tau FP inhib = inhibitors of human tau fibril formation | AID 1468 | K18 P301L tau heparin fibrillization, Alexa594 FP, 6 h | Potency, µM (doses to about 57.7 µM), without a hit: at the top dose activity, negative = inhibition, most hits filed as inhibitors | 0.39% of 280,000 active | P10636; also: potency is read from the fitted curve at half-maximal effect; nearly all actives have a fitted effect of over 55% in size
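Compound effects on tau fibrillization are measured by Alexa 594 fluorescence polarization (ex 555, em 632 nm). K18 P301L tau is used at 15 uM with 0.24 uM labeled tracer, and 20 uM heparin induces aggregation over 6 hr at 37 C.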
* = called active by the depositor; ? = inconclusive; . = no result given; ! = repeats disagree; [ ] = dose if it differs, or a comment. Unless noted, calls follow the shape of the dose curve; as a rule, active = well fitted curve in the direction sought with a large enough effect; inconclusive = small, poorly fitted or top-dose-only effect, or another doubt; inactive = no such curve, though single readings can be large; an effect the other way counts as inactive or inconclusive. Unless noted, % is scaled to controls: 0 for no effect and ±100 for the full control effect.

SMILES	FBPA coupling cs	Sfp inh	Tau fluor counter	Tau ThT inhib	Tau FP inhib
CC/C=C\C/C=C\C/C=C\C/C=C\C/C=C\CCCC(=O)NC(C)C(=O)O (stereo not given)	0	-11%	-6%	-13%	-2%
CC(=O)C1(c2ccccc2)CCN(C(=O)C2CCC(=O)N(CCc3cccc(F)c3)C2)CC1 (stereo not given)	0	19%	.	.	.
Cc1cc(/C=C2\C(=O)NC(=O)N(Cc3ccccc3Cl)C2=O)c(C)n1-c1ccc(C(=O)O)cc1	-1	-15%	-16%	?	?
CCC(=O)C1=C(c2cccc([N+](=O)[O-])c2)N(C(=O)CC)n2c(nnc2C2CCCCC2)S1	.	.	-20%	?	-6%
C[C@@H](Cc1cccc(C(F)(F)F)c1)NCCCc1ccccc1	0	-21%	-9%	0%	-2%
CCc1ccc(N2C(=O)NC(=O)/C(=C\c3cccn3CCOc3ccc(C(C)C)cc3)C2=O)cc1	6	5%	-6%	?	-7%
CCCCC/C=C\C/C=C\C/C=C\C/C=C\CCCC(=O)NCCO	-11	45µM*!	-4%	-9%	-1%
O=C(Oc1ccc2ccc(OC(=O)N3CCCCCC3)cc2c1)N1CCCCCC1	5	-2%	-11%	?	4%
COC(=O)COc1cc(Cl)c(Cl)cc1Cl	1	-2%	-7%	-13%	-4%
Cn1c(=O)c2c(nc(N/N=C/c3c(O)n(C4CCCCC4)c(=S)[nH]c3=O)n2C)n(C)c1=O	2	71µM*	?	16µM*	?
COc1cc2c(cc1OC)-c1c(OC)c(OC)c(CO)c3c1C(C2)N(C)CC3 (stereo not given)	-4	-1%	-3%	-3%	-3%
O=C(CSc1ccccn1)Nc1cccc2ccccc12	-77*	13%	-22%	?	3%
COc1cc2c(cc1OC)-c1c(OC)c(OC)cc3c1[C@H](C2)N(C)CC3	-34*	-1%	-13%	?	-10%
COc1ccc(/C=C/C(=O)Nc2ccc(C)cc2)cc1	.	.	-22%	12%	?
Cc1nn(Cc2ccccc2)c(C)c1C=C1C(=O)NC(=S)NC1=O	5	-97%	1%	?	-5%
CCOC(=O)C1CCN(Cc2c(F)cccc2Cl)CC1	1	?	8%	5%	1%
C[C@@]12CC3CC(N)(C1)C[C@@](C)(C3)C2	0	22%	.	.	.
CN1C(=O)N(C)C(=O)C2(Cc3cc(N)ccc3N3CCN(c4ccccc4F)CC32)C1=O (stereo not given)	-15	9%	?	?	?
O=C1NC(=O)N(Cc2ccccc2)C(=O)/C1=C\C=C\c1ccco1	1	-26%	-22%	14µM*	?
O=C1NC(=O)C(=Cc2ccc(-c3ccc(Cl)cc3)o2)C(=O)N1	1	20µM*	.	.	.
Cc1c(C(=O)c2cccc3ccccc23)c2cccc3c2n1[C@@H](CN1CCOCC1)CO3	1	7%	?	-20%	-11%
CCN1C[C@]2(COC(=O)c3ccccc3N3C(=O)CC(C)C3=O)CC[C@H](OC)[C@@]34C5C[C@@H]6[C@@H](OC)C[C@@](O)(C5[C@H]6OC)[C@](O)([C@@H](OC)C23)[C@@H]14 (stereo not given in full)	.	8%	7%	8%	3%
CCCCC/C=C\C/C=C\C/C=C\C/C=C\CCCC(=O)Nc1ccc(O)cc1	-6	33%	14µM*[quencher]	?	?
COc1ccc2nc(NC(=O)c3nc(S(=O)(=O)Cc4cccc(C)c4)ncc3Cl)sc2c1	.	.	?	14µM*	-10%
C[C@H]1COC2=C1C(=O)C(=O)c1c2ccc2c1CCCC2(C)C	-23	-2%	-28%	13µM*	?
SMILES	FBPA coupling cs	Sfp inh	Tau fluor counter	Tau ThT inhib	Tau FP inhib
Nc1c(C(=O)NC2CCCC2)c2nc3ccccc3nc2n1CC1CCCO1 (stereo not given)	-46*	-13%	-19%	-16%	-9%
NC(=O)c1cn(C2OC(CO)C(O)C2O)c2ncnc(N)c12 (stereo not given)	2	6%	-2%	3%	0%
NNC(=O)c1nn(-c2ccccc2)cc1O	-8	11%	-6%	?	5%
Cc1cc(O)c2c(c1)C(=O)c1cc(O)cc(O)c1C2=O	-3	-3%	16µM*[quencher]	10µM*	11%
CN1/C(=C\C=C\C2=[N+](C)c3ccc4ccccc4c3C2(C)C)C(C)(C)c2ccccc21	.	16µM*	0.32µM*[fluorescent]	1.4µM*	?
CNc1ccc2oc(C[C@@H]3OC4(CC[C@@H]3C)O[C@H]([C@@H](C)C(=O)c3ccc[nH]3)[C@H](C)C[C@H]4C)nc2c1C(=O)O (stereo not given in full)	.	22%	?	32µM*	?
NC(N)=NCCCCCCCCCCN=C(N)N	4	?	5%	11%	8%
COc1ccc(C2=C(C(C)=O)Sc3nnc(-c4ccc(C)cc4)n3N2C(C)=O)cc1OC	.	.	?	?	-15%
CCOc1ccc(Nc2c(S(=O)(=O)c3ccc(C)cc3)cnc3ccc(F)cc23)cc1	.	.	-24%	?	-5%
CC(C)CNC(=O)c1c(N)n(Cc2ccco2)c2nc3ccccc3nc12	-3	32µM*	?	?	-9%
Cc1ccc(Cl)cc1N1CCN(c2ncnc3c2nc2n3CCCC2)CC1	.	.	-14%	?	-13%
CCC1CN2CCC1CC2C(Oc1cc2ccccc2c2ccccc12)c1ccnc2ccc(O)cc12 (stereo not given)	-29	-20%	-6%[11.6 µM]	?	-7%[11.6 µM]
O=C1CC(N2CCC(n3c(=O)[nH]c4ccccc43)CC2)C(=O)N1c1ccc(F)cc1 (stereo not given)	-1	12%	-1%	-12%	-3%
CCN1C(=O)C(=Cc2ccc(N3CCOCC3)o2)C(=O)N(CC)C1=S	2	-23%	-28%	18µM*	-10%
CC1(C)CC(=O)C(C2(O)C(=O)NC(=O)NC2=O)=C(O)C1	-14	-17%	-18%	6.3µM*	?
COc1ccc(N2C(=O)C(Cl)=C(N3CCN(Cc4ccccc4)CC3)C2=O)cc1	-3	2%	-30%	25µM*	28µM*
